The results in this text go back to PubChem BioAssay (NCI).

Compounds without any hit were thinned out: in the full panel of roughly 83,000, 20% have a hit.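 Plates (96-well) were seeded with cells, treated with compound at one concentration, and incubated for 48 hours before percent growth was determined.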 A number with no mark means an inactive call. The source made the active and inactive calls. How the source made its calls: active means growth percent below 10; inactive means the rest.

For one test, the system named is RPMI-8226 leukemia. As to the kind of experiment: NCI-60 one-dose screen, 48 h (100 = growth as untreated, 0 = no growth, -100 = all killed). The note with it: 10 µM unless noted.
As for `Cc1c(Cl)cccc1C(=O)Nc1nc2c(s1)CN(C(=O)c1ccc(C(F)(F)F)cc1)CC2`, the growth is 10.6%.
Consider `CCCCCN(CCCCC)CC(O)c1cc(C)c2ccc3cc(C(C)C)ccc3c2c1` (centres undefined), for which the growth was -18.6% (active).
Same read-out and setting: the same measure for `CCC1S/C(=N\N=C(\C)c2cc3cc(Cl)ccc3o2)N(c2ccccc2)C1=O` (centres undefined): 83.7%; for `CN1C(=O)/C(=C/c2ccc(C(=O)Nc3ncc(Cc4cccc(Cl)c4)s3)cc2)SC1=S`: 60.8%; for `O=C(NCc1cccc(CNC(=O)Nc2nc3ccccc3[nH]2)c1)Nc1nc2ccccc2[nH]1`: -18.8% (active).
Regarding `COc1ccc(Cn2cc3c(c2-c2ccccc2)CCc2cnoc2-3)cc1`, the growth is -25.3% (active).
As to `Cc1ccc(CNc2c3ccccc3nc3ccccc23)cc1`, the growth was -11% (active).
On the same count and under the same terms, to `FC(F)(F)c1ccc(Cn2cc(CSc3nc4ccccc4s3)nn2)cc1` belongs 96.7%; to `COc1cc(OC)c2sc(-c3ccc(-n4cncc4-c4cc(OC)c(OC)c(OC)c4)cc3)nc2c1`, 27.3%.
Turning to `C#CCn1cnc2cnc(Nc3cccc(NC(=O)C=C)c3)nc21`, the growth was -14% [6.25 µM] (active).
For the compound `CC(=O)/C(=C/c1ccc([N+](=O)[O-])cc1)C(=O)c1ccccc1`, the growth was 8.32% (active).
Same read-out and setting: to `CCOC(=O)/C=C1\S/C(=N\Nc2cc(=O)[nH]c3ccccc23)N(c2ccccc2)C1=O` belongs 112%.
Regarding `Cc1ccc(/C=C/C(=O)c2ccc(-n3cc(CN4CCN(c5cc6c(cc5F)c(=O)c(C(=O)O)cn6C5CC5)CC4)nn3)cc2)cc1`, the growth is 44.3%.

For a further test, the system named is OVCAR-8 ovarian. The description is as above. As to conditions: 10 µM unless noted.
For the compound `CC(=O)OC[C@]12CC[C@@H]([C@@H](C)c3nnc(-c4ccncc4)o3)[C@@H]1[C@H]1CC[C@@H]3[C@@]4(C)CC[C@H](OC(C)=O)C(C)(C)[C@@H]4CC[C@@]3(C)[C@]1(C)CC2`, the growth was 90.4%.
Consider `CCN(CC)c1ccc(/C=N/NC(=O)Cc2ccc(Nc3ccnc(C(F)(F)F)c3)cc2)c(O)c1`, for which the growth was 28.8%.
In the case of `Cc1cc2c(cc1C)N(C(=O)CCl)CC(=O)N2`, the growth is 61.6%.
Regarding `C#CC#CC#CC#CC#CC#CC#CC#CC[C@@H]1OC[C@@H](COC(=O)O[C@@H](C(=O)O[C@H]2C[C@@]3(O)[C@@H](OC(=O)c4ccccc4)[C@@H]4[C@]5(OC(C)=O)CO[C@@H]5C[C@H](O)[C@@]4(C)C(=O)[C@H](OC(C)=O)C(=C2C)C3(C)C)[C@@H](NC(=O)c2ccccc2)c2ccccc2)O1`, the growth was 94.7%.
As to `C/C=C(\C)C(=O)N[C@H]1C(O)C[C@]2(C)C3CC[C@@]4(C)C(CC[C@@H]4C(C)N(C)C)C3CCC2C1O` (some centres undefined), the growth is 84.2%.
Turning to `C#Cc1cccc(Nc2nc(C)nc3cc(NC(=O)CCl)ccc23)c1`, the growth was -15.4% (active).
Turning to `CSc1nn2c(-c3ccc4ccccc4c3)ccnc2c1C#N`, the growth is 23%.
On the same count and under the same terms, the same measure for `CCN(CC)CCCOc1ccc2ncnc(Nc3ccc(Oc4cccc(C(F)(F)F)c4)c(Cl)c3)c2c1`: 16.9%.
Take `O=C1/C(=C\c2ccccn2)c2ccccc2N1c1c(Cl)cccc1Cl`: the growth was 4.47% (active).
For the compound `CCOC(=O)c1c(C)c2c(n1Cc1ccccc1)CSCC2=O`, the growth was 17.7% [100 µM].
As to `O=C(CN1CCN(c2cc3c(cc2F)c(=O)c(C(=O)O)cn3C2CC2)CC1)N/N=C/c1ccco1`, the growth was 98.2%.
For the compound `Clc1ccc(-c2cc(-c3ccccc3)nc(NCCNc3ccnc4cc(Cl)ccc34)n2)cc1`, the growth is -55.9% (active).
Regarding `N#C/C(=C\C=C\c1ccc(-c2cc(Cl)ccc2Cl)o1)c1nc2ccccc2s1`, the growth is 96.4%.
Turning to `COc1cc(OC)c(C(=O)C(CN(C)C)CN(C)C)cc1OC`, the growth was 104%.
On to `CCn1cc(CNc2ccc(C(=O)Nc3cc4cc(OC)c(OC)cc4c(C)n3)cc2)cn1`, for which the growth was 28%.
Take `N#Cc1c(-c2ccccc2)nc(SCc2nnc(-c3ccc(Cl)cc3)o2)[nH]c1=O`: the growth is 93.6%.
Turning to `O=P(O)(O)OCC1OC(n2cnc3c(NCc4ccco4)ncnc32)C(O)C1O` (centres undefined), the growth is 9.63% (active).
In the case of `CCN(CC)CCCN1C(=O)c2c(c(C)c3c(oc4ccc(O)cc43)c2C)C1=O`, the growth is -31.8% (active).
The same measure, in the same setting: the same measure for `O=[N+]([O-])c1ccc(-c2cn3nc(-c4c[nH]c5ccccc45)sc3n2)cc1`: 104%.
For the compound `Cc1nc2ccccc2c(/C=C/c2ccccc2)c1C(=O)/C=C/c1ccccc1`, the growth is 10.4%.
Regarding `O=C1Nc2c(C(=O)O)cccc2/C1=N/c1n[nH]c(=S)s1`, the growth was 91%.
